Common to all, as to assay: log2 fold change, soluble protein after heating vs DMSO (PISA); higher = thermal stabilisation; K562 cells, 10 uM, 30 min; active = over 0.2 and 3.5 SD of the protein, either way, in both replicates (recomputed)
Compound in one assay: CON(C)C(=O)N1N=C(c2cc(F)ccc2F)S[C@@]1(CCCN)c1ccccc1 [filanesib]
The gist of the method: (§1)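 Aliquots of K562 cells (2×10^6 cells/mL) treated with 10 μM compound for 30 min were heated for 3 min over 48°C-58°C. After pooling and extraction in PBS with 0.5% NP-40 at 4°C, soluble protein from a 21,000xg, 90 min spin was quantified by TMTpro 16plex LC-MS/MS with channel sums equalised. Thermal stability is expressed against control samples, from duplicates, as a log2 fold change.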

Compound in another assay: CO[C@H]1C[C@@H]2CC[C@@H](C)[C@@](O)(O2)C(=O)C(=O)N2CCCC[C@H]2C(=O)O[C@H]([C@H](C)C[C@@H]2CC[C@H](n3cnnn3)[C@H](OC)C2)CC(=O)[C@H](C)/C=C(\C)[C@@H](O)[C@@H](OC)C(=O)[C@H](C)C[C@H](C)/C=C/C=C/C=C/1C [zotarolimus]
The essentials:
as §1

Compound in the next assay: COc1cc(C(=O)O)ccc1NC(=O)[C@@H]1N[C@@H](CC(C)(C)C)[C@](C#N)(c2ccc(Cl)cc2F)[C@H]1c1cccc(Cl)c1F [idasanutlin]
The gist of the method: as §1

Compound in another assay: COc1cc(Nc2ncc3c(n2)-c2ccc(Cl)cc2C(c2c(F)cccc2OC)=NC3)ccc1C(=O)O [alisertib]
The gist of the method:
as §1

Compound in assay [1]: COc1cc2nc(-c3cc(F)ccc3O)nc(N[C@@H]3CNC[C@H]3C(C)(C)O)c2cc1OC
The gist of the method:
as §1

Compound in another assay: COc1cc2ncnc(Nc3ccc(F)c(Cl)c3)c2cc1OCCCN1CCOCC1 [gefitinib]
The gist of the method: as §1

Compound in assay [2]: COc1cccc2cc(-c3nc([C@H]4CC[C@H](C(=O)O)CC4)n4ncnc(N)c34)[nH]c12
The gist of the method: as §1

Compound in a further assay: CS(=O)(=O)CCNCc1ccc(-c2ccc3ncnc(Nc4ccc(OCc5cccc(F)c5)c(Cl)c4)c3c2)o1 [lapatinib]
The gist of the method:
as §1

Compound in assay [3]: CS(=O)(=O)c1ccc(-c2cnc(N)c(C(=O)Nc3ccccc3)n2)cc1
The gist of the method: as §1

Compound in assay [4]: C[C@@H]1COCCN1C2=NC(=NC(=C2)C3(CC3)S(=O)(=O)C)C4=C5C=CNC5=CC=C4
The essentials: as §1

Compound in assay [5]: C[C@H](C1=CC=C(C=C1)C(=O)NC2=C3C=CNC3=NC=C2)N
The essentials: as §1

Compound in a further assay: C[C@H](Nc1ncnc2nc[nH]c12)c1cc2cccc(Cl)c2c(=O)n1-c1ccccc1 [duvelisib]
The essentials:
as §1

Compound in a further assay: Cc1cc(Nc2cc(N3CCN(C)CC3)nc(Sc3ccc(NC(=O)C4CC4)cc3)n2)n[nH]1 [tozasertib]
The gist of the method: as §1

Compound in assay [6]: Cc1cc(SCc2sc(-c3ccc(C(F)(F)F)cc3)nc2C)ccc1OCC(=O)O
The essentials:
as §1

Compound in another assay: Cc1ccc(C(=O)N(CCCN)[C@@H](c2nc3cc(Cl)ccc3c(=O)n2Cc2ccccc2)C(C)C)cc1 [ispinesib]
The gist of the method:
as §1

Compound in the next assay: CS(=O)(=O)N1CCN(Cc2cc3nc(-c4cccc5[nH]ncc45)nc(N4CCOCC4)c3s2)CC1 [pictilisib]
The essentials:
as §1

Compound in a further assay: Cc1cc(Nc2cc(CN3CCOCC3)c3nc(C)c(Cc4ccc(Cl)cc4F)n3n2)n[nH]1 [gandotinib]
The essentials:
as §1

Compound in assay [7]: COC1=CC=C(C=C1)CN2C=CC3=C2C=C(C=C3)C(=O)NO
The gist of the method:
as §1

Compound in a further assay: C[C@@H](Oc1cc(-c2cnn(C3CCNCC3)c2)cnc1N)c1c(Cl)ccc(F)c1Cl [crizotinib]
The essentials: as §1

Compound in another assay: Cc1ccc(-n2nc(C(C)(C)C)cc2NC(=O)Nc2ccc(OCCN3CCOCC3)c3ccccc23)cc1 [doramapimod]
The essentials:
as §1

Of roughly 7,900 targets only a part is listed; those with a hit were picked by preference. About 0.6% of all pairs of compound and target were hits. Values without a mark were called inactive.

Chain of UniProt Q9NXE4 (Q9NXE4 whole entry, looked up): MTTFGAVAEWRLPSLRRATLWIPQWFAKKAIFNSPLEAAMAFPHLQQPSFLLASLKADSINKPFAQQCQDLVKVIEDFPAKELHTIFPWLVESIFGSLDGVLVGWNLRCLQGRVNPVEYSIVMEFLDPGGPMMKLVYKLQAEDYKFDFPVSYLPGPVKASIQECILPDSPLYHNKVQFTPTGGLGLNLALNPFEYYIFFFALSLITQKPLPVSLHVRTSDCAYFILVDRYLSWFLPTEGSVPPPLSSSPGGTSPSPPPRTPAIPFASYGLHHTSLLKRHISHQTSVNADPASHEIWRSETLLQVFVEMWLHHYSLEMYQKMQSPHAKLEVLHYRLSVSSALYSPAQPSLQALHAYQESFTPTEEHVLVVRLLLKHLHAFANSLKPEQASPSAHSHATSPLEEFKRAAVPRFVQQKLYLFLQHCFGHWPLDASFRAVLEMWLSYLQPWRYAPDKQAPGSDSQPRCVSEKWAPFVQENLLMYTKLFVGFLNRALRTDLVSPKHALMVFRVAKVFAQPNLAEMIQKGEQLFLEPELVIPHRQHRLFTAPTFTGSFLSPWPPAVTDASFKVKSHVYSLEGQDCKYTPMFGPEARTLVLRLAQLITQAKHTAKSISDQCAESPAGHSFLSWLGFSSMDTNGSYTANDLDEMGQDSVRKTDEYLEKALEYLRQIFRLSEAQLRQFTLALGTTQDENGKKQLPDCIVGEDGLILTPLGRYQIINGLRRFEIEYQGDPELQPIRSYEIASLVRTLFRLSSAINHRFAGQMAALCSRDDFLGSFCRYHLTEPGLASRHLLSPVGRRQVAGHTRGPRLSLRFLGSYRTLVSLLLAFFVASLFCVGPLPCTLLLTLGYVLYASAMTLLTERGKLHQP
Chain of UniProt P78383 (P78383 whole entry, looked up): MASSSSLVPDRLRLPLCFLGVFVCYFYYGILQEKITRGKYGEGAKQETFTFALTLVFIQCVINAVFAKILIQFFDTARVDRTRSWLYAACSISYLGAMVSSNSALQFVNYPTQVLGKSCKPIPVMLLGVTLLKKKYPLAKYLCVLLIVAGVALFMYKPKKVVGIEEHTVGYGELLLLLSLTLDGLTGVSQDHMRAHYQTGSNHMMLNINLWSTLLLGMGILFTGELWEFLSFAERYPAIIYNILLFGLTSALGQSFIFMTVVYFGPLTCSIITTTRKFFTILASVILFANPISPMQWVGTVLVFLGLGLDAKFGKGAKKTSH
Chain of UniProt Q969S0 (Q969S0 whole entry, looked up): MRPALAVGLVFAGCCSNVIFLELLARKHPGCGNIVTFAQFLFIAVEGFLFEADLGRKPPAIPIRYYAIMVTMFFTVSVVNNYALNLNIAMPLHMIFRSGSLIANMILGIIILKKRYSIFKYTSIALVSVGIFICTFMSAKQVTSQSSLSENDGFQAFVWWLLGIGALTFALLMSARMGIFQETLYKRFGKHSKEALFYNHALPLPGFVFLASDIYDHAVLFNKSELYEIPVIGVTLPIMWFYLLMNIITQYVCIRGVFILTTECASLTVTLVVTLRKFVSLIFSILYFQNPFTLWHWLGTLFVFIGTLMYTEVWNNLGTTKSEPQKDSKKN
Chain of UniProt Q9BYX2 (Q9BYX2 whole entry, looked up): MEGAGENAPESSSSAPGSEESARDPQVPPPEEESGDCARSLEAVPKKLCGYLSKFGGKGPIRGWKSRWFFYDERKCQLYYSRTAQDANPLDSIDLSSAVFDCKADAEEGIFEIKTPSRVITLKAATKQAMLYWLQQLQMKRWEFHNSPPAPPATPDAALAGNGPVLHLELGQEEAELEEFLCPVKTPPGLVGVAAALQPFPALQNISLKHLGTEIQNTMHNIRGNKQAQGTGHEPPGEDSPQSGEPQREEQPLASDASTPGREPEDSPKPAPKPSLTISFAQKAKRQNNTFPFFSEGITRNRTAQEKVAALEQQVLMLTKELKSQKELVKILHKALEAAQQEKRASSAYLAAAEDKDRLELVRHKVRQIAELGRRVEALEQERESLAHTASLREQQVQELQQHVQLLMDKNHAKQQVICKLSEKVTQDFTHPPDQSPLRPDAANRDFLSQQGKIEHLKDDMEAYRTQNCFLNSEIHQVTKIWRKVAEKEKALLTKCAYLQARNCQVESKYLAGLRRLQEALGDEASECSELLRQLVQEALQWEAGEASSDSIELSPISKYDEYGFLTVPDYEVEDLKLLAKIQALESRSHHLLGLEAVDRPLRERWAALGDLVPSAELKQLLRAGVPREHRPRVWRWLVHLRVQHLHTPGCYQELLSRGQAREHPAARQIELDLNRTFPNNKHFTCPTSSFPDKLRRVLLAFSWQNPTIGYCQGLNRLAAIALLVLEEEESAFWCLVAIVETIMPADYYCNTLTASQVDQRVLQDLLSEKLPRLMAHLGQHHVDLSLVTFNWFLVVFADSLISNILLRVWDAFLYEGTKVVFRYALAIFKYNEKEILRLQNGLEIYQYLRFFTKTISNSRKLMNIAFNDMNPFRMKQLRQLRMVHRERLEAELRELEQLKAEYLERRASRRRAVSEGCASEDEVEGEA
Chain of UniProt Q8N5G0 (Q8N5G0 whole entry, looked up): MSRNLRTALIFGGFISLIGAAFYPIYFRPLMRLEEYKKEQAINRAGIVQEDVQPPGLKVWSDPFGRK
Chain of UniProt O60749 (O60749 whole entry, looked up): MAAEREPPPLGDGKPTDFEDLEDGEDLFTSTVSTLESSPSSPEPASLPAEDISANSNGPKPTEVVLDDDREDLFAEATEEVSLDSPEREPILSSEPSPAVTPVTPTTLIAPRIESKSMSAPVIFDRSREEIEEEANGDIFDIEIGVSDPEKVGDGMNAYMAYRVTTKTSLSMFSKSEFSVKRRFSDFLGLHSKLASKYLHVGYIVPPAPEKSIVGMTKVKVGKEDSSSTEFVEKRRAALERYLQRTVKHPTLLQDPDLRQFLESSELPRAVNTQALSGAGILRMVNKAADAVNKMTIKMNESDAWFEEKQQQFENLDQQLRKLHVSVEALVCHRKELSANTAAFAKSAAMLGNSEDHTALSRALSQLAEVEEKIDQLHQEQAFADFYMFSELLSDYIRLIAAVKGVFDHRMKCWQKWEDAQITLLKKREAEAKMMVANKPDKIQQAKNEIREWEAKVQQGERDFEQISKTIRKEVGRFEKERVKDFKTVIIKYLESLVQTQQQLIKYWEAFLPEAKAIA
Chain of UniProt Q96NT5 (Q96NT5 whole entry, looked up): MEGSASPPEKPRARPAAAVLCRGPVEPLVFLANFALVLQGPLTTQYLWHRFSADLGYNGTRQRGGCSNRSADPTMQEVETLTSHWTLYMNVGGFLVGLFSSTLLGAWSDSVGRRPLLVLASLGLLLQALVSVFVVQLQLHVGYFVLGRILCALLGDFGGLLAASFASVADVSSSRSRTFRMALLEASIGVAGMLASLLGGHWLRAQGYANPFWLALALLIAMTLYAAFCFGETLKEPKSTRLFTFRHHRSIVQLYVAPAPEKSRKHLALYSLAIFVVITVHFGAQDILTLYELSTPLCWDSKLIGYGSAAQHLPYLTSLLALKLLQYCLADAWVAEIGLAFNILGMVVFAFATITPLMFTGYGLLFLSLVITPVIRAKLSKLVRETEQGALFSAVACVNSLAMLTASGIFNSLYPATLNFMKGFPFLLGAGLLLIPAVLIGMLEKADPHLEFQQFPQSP
Chain of UniProt Q8N357 (Q8N357 whole entry, looked up): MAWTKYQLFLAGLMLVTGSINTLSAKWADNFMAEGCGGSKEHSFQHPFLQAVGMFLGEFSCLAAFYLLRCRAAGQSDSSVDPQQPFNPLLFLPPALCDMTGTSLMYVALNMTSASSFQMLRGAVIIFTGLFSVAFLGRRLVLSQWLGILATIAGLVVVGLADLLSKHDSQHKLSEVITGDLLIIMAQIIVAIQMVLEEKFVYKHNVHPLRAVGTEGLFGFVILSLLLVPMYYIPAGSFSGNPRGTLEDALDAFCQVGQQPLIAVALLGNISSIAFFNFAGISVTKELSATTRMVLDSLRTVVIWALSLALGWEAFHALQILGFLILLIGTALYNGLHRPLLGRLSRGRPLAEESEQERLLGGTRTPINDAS
Chain of UniProt Q9NUW8 (Q9NUW8 whole entry, looked up): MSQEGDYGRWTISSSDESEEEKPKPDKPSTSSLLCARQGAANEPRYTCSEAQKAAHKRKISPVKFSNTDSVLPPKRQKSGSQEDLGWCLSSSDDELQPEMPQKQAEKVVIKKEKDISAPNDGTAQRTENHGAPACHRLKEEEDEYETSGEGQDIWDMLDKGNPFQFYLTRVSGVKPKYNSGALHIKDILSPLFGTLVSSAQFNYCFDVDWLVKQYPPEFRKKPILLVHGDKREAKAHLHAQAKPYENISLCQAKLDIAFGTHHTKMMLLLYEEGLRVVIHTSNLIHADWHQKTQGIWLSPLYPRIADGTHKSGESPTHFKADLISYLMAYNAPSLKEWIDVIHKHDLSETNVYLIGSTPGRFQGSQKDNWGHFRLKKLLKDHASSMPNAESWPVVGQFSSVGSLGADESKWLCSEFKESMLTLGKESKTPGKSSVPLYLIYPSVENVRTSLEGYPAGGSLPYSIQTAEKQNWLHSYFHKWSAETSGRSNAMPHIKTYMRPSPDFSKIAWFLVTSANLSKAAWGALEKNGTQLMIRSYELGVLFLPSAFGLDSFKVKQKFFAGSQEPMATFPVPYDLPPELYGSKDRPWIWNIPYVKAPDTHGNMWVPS

For the target SLC35F6 (UniProt Q8N357), the log2 fold change was -0.001 in the assay with filanesib; 0.016 with zotarolimus; 0.02 with idasanutlin; -0.052 with alisertib; 0.033 in [1]; 0 in the assay with gefitinib. In addition, the log2 fold change in [2] was 0.037; with lapatinib it was -0.076; in assay [3], -0.247; in assay [4], 0.021; in assay [5], 0.076; with duvelisib, -0.049. Moreover, the results for the log2 fold change (with tozasertib; in assay [6]; with ispinesib) were 0.034, -0.219 and -0.083, respectively.
SLC46A1 (UniProt Q96NT5): the log2 fold change was -0.095 with zotarolimus; -0.107 with idasanutlin; 0.061 with pictilisib; -0.047 in assay [5]; -0.006 with gandotinib; 0.035 with tozasertib.
Take TDP1 (UniProt Q9NUW8): the log2 fold change with zotarolimus was -0.015; in assay [5], 0.145.
With SMIM20 isoform 2 (UniProt Q8N5G0), the log2 fold change with filanesib was 0.093; in the assay with zotarolimus, -0.037; with idasanutlin, 0.095; with alisertib, -0.056; in [1], 0.024; with gefitinib, 0.057. Besides, the log2 fold change was 0.091 in assay [2]; -0.044 with lapatinib; -0.044 in the assay with pictilisib; -0.014 in assay [3]; 0.126 in assay [4]; 0.019 in [5]. The log2 fold change with duvelisib was 0.086; with gandotinib, 0.068; in the assay with tozasertib it was 0.069; in [6] it was -0.068; with ispinesib, 0.089.
Take SLC35B4 (UniProt Q969S0): the log2 fold change in assay [7] is -0.076; with filanesib, -0.119; in the assay with idasanutlin, 0.027; with alisertib, 0.032; with gefitinib it was 0.149; in assay [2], 0.076. Besides, the log2 fold change in [3] is 0.016; in the assay with crizotinib, 0.256; in [4] it was 0.048; in the assay with tozasertib, 0.063; in the assay with doramapimod it was 0.038.
Regarding SLC35B1 isoform 2 (UniProt P78383), the log2 fold change in assay [7] was -0.106; with filanesib it was -0.037; with zotarolimus, -0.005; with alisertib it was -0.232; in the assay with gefitinib, -0.022; in assay [2], 0.129. The log2 fold change in assay [3] is 0.049; with crizotinib, -0.053; in assay [4] it was -0.042; in [5], -0.535 (active); with duvelisib, 0.171; with tozasertib it was 0.075. Also, the log2 fold change was 0 in assay [6], -0.061 with doramapimod and -0.043 with ispinesib.
For TBC1D2 (UniProt Q9BYX2), the log2 fold change was 0.016 with idasanutlin; -0.053 with alisertib; -0.211 in assay [2]; -0.097 in the assay with pictilisib; 0.064 in assay [4]; -0.04 with gandotinib.
Regarding SNX2 isoform 2 (UniProt O60749), the log2 fold change in assay [7] was 0.258; with filanesib, -0.234; with zotarolimus, 0.022; with idasanutlin, -0.054; in assay [1] it was 0.462; with lapatinib, 0.041. In addition, the log2 fold change was 0.135 in [3]; -0.145 with crizotinib; 0.071 in assay [4]; 0.108 in assay [5]; 0.015 with duvelisib; -0.029 in assay [6]. Also, in the assay with doramapimod, the log2 fold change is 0.17.
With SMPD4 isoform 2 (UniProt Q9NXE4), the log2 fold change was -0.011 in assay [7]; 0.043 with zotarolimus; -0.16 in the assay with idasanutlin; -0.117 with alisertib; -0.308 in [1]; 0.003 in assay [2]. The log2 fold change was 0.131 with lapatinib; -0.108 in the assay with pictilisib; -0.21 with crizotinib; -0.061 in assay [5]; 0.069 with duvelisib; -0.263 with gandotinib. Moreover, the figures for the log2 fold change (with tozasertib; in [6]; with doramapimod) were -0.163, 0.09 and 0.027, respectively.

These data come from the supplement of paper PMC10849652.
